Screening results (PubChem)
Sampled rows, rich in hits. Any-hit rate of the full collection: about 2.8%.
KDM5B inh = blocks human KDM5B histone demethylase activity | Q9UGL1 | KDM5B demethylase, FDH-coupled NADH fluorescence (FDH is formaldehyde dehydrogenase) | Potency, µM (titrated, usually from 57.7 µM), actives largely listed as inhibitors | hit rate 2.6% among 220,000 | AID 1347165; note: potency is the fitted concentration of half-maximal effect; 0% is about no effect; nearly all actives have a fitted effect of over 70% in size
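Measured: NADH fluorescence change, 30 min, RT. System: KDM5BΔAP 200 nM final, H3K4me3 peptide, α-KG, Fe(II), ascorbate, NAD⁺ plus FDH, pH 7.5 HEPES. Compounds: titrated, 10 min pre-incubation with enzyme.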
SNCA expr inh = inhibitors of alpha-synuclein (SNCA) gene expression. HEK-293 SNCA-luciferase knock-in, luminescence, 24 h. Potency, µM (top dose mostly 57.2 µM), without a hit: top-dose activity change, negative = inhibition, most hits filed as inhibitors. hit rate 0.17% among 140,000. AID 1671194;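 note: potency is the fitted concentration of half-maximal effect; plate controls were DMSO cells for no effect and cell-free wells for full effect; nearly all actives have a fitted effect of over 45% in size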
HEK293 viab = counter-screen for SNCA expression inhibitors: cell viability. HEK-293-SNCA-luc viability, GF-AFC fluorescence, 24 h. Potency, µM (highest dose often 57.1 µM), inactives show top-dose activity change, negative = cytotoxicity, actives largely listed as cytotoxic. hit rate 0.12% among 150,000. AID 1671193;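 note: potency is the fitted concentration of half-maximal effect; 0% = DMSO-treated cells and -100% = medium-only wells without cells; nearly all actives have a fitted effect of over 30% in size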
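HEK-293-SNCA-luc cells (1500/well) plated 24 h, then exposed 24 h to a dilution series; GF-AFC added 30 min at 37C, fluorescence 405/540 nm; normalised to medium-only and DMSO wells, Hill fit.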
IP6K1 inh = inhibitors of human IP6K1. IP6K1 kinase, ADP-Glo luminescence, 2 h; hits give low values. activity change, % (series mostly up to about 58 µM). hit rate 0.81% among 140,000. AID 1645851; in the data active = activity change below about -25%; note: % is set by controls: 0 for no effect and ±100 for the full control effect
Target sequence (Q92551 whole entry, looked up): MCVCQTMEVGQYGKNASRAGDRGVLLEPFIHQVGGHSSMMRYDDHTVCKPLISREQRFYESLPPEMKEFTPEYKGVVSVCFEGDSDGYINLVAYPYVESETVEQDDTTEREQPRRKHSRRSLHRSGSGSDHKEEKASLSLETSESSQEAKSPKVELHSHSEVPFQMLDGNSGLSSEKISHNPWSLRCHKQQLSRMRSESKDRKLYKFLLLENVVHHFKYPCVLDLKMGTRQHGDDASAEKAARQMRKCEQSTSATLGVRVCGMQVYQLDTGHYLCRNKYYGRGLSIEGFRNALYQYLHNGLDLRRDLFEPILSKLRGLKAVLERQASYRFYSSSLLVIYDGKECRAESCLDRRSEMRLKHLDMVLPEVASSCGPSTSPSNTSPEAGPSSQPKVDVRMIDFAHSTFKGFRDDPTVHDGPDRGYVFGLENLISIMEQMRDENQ
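ADP-Glo luminescence measures ADP made by human IP6K1 during a 2 h RT reaction with ATP/IP6 (mix at 1.3 mM/130 uM); top library doses 57.5 and 19.1 uM final.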
IP6K1 inh cnf = confirmation of human IP6K1 inhibitors. recombinant IP6K1 kinase, ADP-Glo luminescence, 2 h. hit rate 13% among 1,200. Potency, µM (series often up to 49 µM), inactives show at the highest dose activity change, negative = inhibition, most hits filed as inhibitors. shares compounds with IP6K1 inh; note: potency is the fitted concentration of half-maximal effect; % is set by controls: 0 for no effect and ±100 for the full control effect; nearly all actives have a fitted effect of over 65% in size
Active calls of the source: *; i = inactive; u = inconclusive; x = no result given; ! = not active in a repeat; [ ] = another dose, or the depositor's remark. Unless noted, calls come from the whole dose curve; as a rule, active = well fitted curve in the direction sought with a large enough effect; inconclusive = small, poorly fitted or top-dose-only effect, or another doubt; inactive = no such curve, though single readings can be large; an effect the other way counts as inactive or inconclusive.

SMILES | KDM5B inh | SNCA expr inh | HEK293 viab | IP6K1 inh | IP6K1 inh cnf
COC(=O)c1c(SC)nc2ccccc2c1OCc1ccccc1Cl | i | -13% | -1% | -26* | -7%
COc1ccc(CNC2(Cc3cc(CN(C)Cc4ccccc4)on3)COC2)c(O)c1 | u | -7%[87.6 µM] | 3%[87.6 µM] | 10 | x
CSc1nc(C(C)C)nc(C)c1C(=O)Nc1ccc(Cl)cc1F | i | x | x | x | x
CCC(=O)N1CCc2cc(Br)cc(S(=O)(=O)N(CC)Cc3ccccc3)c21 | i | -5% | 1% | -27* | 38%
CC(=O)N1CCN(C(=O)Cc2ccc(Nc3ncc(F)c(Nc4ccc(C(=O)Nc5ccccc5Cl)cc4)n3)cc2)CC1 | x | x | u | -30* | u
CCc1ccc(CNC(=O)C2CCCN(S(=O)(=O)c3ccc4c(ccn4C)c3)C2)cc1 (configuration not stated) | i | -23% | 4% | -26* | -4%
O=C(COC(=O)c1c[nH]c2ccccc12)NC1CC1 | i | x | x | x | x
O=C1CC(c2ccccc2)Cc2[nH]c(=O)c(C(=O)Nc3cccc(F)c3)cc21 (configuration not stated) | u | -24% | 3% | -93* | 0%
COc1ccc(N2CCN(CC(O)COc3c(OC)cccc3OC)CC2)cc1 (configuration not stated) | u | 51% | 7% | -46* | -15%
COc1ccc(CNC(=O)Cn2nc(C)c3sc(-c4ccccc4)nc3c2=O)cc1 | u | 25% | 3% | 4 | x
O=C(O)CC1(O)C(=O)Nc2ccccc21 (configuration not stated) | x | x | 4%[87.6 µM] | -31* | u
CC(C)NC(=O)c1ccc(C#Cc2ccncc2)cn1 | x | x | -26% | -4 | x
COCc1nc(NCc2cn3cc(C)sc3n2)cc(C2CC(N)C2)n1 (configuration not stated) | u | 6% | 4% | -11 | x
Cc1cccc(Cn2c(SCCCO)nc3c2c(=O)n(C)c(=O)n3C)c1 | i | x | x | x | x
O=C(CCc1cccs1)N1CCSCC1 | i | x | x | x | x
COc1cccc(C(=O)N2CCN(c3ccc4nnc(-c5ccccc5)n4n3)CC2)c1 | x | x | x | 2 | x
CN1CCN(c2cc(N3CC[C@H](CO)[C@H](O)C3)nc(N)n2)CC1 | i | -17% | -4% | -7 | x
CC(=O)N1CCCC(c2nn(-c3ccccn3)c(=O)[nH]2)C1 (configuration not stated) | x | -16%[87.6 µM] | 4%[87.6 µM] | -25* | 5%
CN(C)c1ccc2nc3ccc(=[N+](C)C)cc-3sc2c1 | x | 56%[25.6 µM] | u | -30* | 15µM*
CC(=O)N1C[C@@H](C(=O)NCc2ccc(F)c(Cl)c2)[C@H](c2nc(C)no2)C1 | i | 28% | -9% | 29 | x
CCCNC(=O)Cc1csc2nc(C)c(-c3cc(C)n(-c4cccc(C)c4C)n3)c(=O)n12 | u | 0% | -2% | 14 | x
CCOC(=O)c1cc2c(=O)n3ccccc3nc2n(Cc2ccco2)c1=NC(=O)c1cccc(C)c1 | u | -24% | u | -36* | u
CCn1c(CO)nnc1C1CC(NC(=O)c2cccc3c2OCCO3)C1 (configuration not stated) | u | 2% | -4% | -25* | 32%
CC(Sc1nc(C(F)(F)F)nc2ccccc12)C(=O)N(C)c1ccccc1 (configuration not stated) | i | x | x | x | x
COc1ccc(COc2ccc(C#N)cc2OC)cc1 | i | x | x | x | x
SMILES | KDM5B inh | SNCA expr inh | HEK293 viab | IP6K1 inh | IP6K1 inh cnf
Fc1cc(-c2cccc3ncc(-c4cnn(C5CCNCC5)c4)nc23)cc(F)c1CN1CCOCC1 | x | u | u | 12 | -4%
CC(C)Cn1c(=O)c(C(=O)N2CCC(C#N)CC2)nc2cccnc21 | x | -8%[87.6 µM] | -2%[87.6 µM] | 15 | x
O=C(NCc1ccccc1F)c1ccc2c(c1)CN(CC1=Cc3ccccc3OC1)CCO2 | i | 14% | -28% | -1 | x
Cc1c(C(=O)N(Cc2ccccc2F)C2CCS(=O)(=O)C2)oc2ccccc12 (configuration not stated) | i | 7% | -22% | -61* | -21%
Cc1cc(CS(=O)(=O)c2ccccc2)cc(OCc2ccc(CN3CCC[C@@H]3CO)cc2)c1 | x | x | -25% | -41* | 9%
Cc1ccccc1[C@@H]1CN(C(=O)CCC(=O)NC2CCCC2)C[C@H]1C(=O)O | i | -15% | -5% | -35* | 13%
NC(=O)NCC(=O)N1CCc2onc(-c3cccc4ccccc34)c2C1 | u | 10% | 5% | 7 | x
C/C=C/C=C/C=C/C(=O)O[C@@H]1[C@@H](OC)C2=C(C(=O)N(C(C)C(=O)O)C2)[C@@]2(C)CCCC(C)(C)[C@H]12 (some centres not stated) | x | x | -24%[23.9 µM] | 11 | -6%[18.9 µM]
COc1ccccc1C(=O)N1CC(N(C)c2ccccc2C)C1 | i | -15% | -1% | 0 | x
COc1ccc(-c2nnc([C@H]3CCN(S(=O)(=O)Cc4ccccc4)C3)o2)cc1 | i | 9%[87.6 µM] | -26%[87.6 µM] | 1 | x
O=C(O)c1cccc(Nc2ncnc3ccc(Br)cc23)c1 | u | 10% | 0% | -26* | u
CNCc1cc(Br)c(OCc2ccccc2)c(OC)c1 | i | x | x | x | x
CN1C[C@H](N(C)C)CCC[C@@H](C(=O)NCc2cc(F)cc(F)c2)CC1=O | i | u | 5%[87.6 µM] | -3 | x
CCc1ccc(NC2=NC(CC)CS2)cc1 (configuration not stated) | i | x | x | x | x
O=C(CCc1ccccc1)NCC1CCCO1 (configuration not stated) | i | x | x | x | x
CC(=O)N1Cc2ccccc2CC2(CCCN2C)C1 (configuration not stated) | i | -12%[87.6 µM] | 0%[87.6 µM] | -12 | x
O=C(O)CCc1cc2ccoc2cc1O[C@@H]1O[C@H](CO[C@@H]2OC[C@](O)(CO)[C@H]2O)[C@@H](O)[C@H](O)[C@H]1O | x | x | 9%[23.9 µM] | 8 | x
O=C(Nc1noc2ccccc12)c1ccc(F)cc1 | i | -75% | 18% | -48* | u
CCCCc1nn(CC(=O)NCC2Cc3ccccc3CN2C)c(=O)n1CC (configuration not stated) | u | -8% | -5% | -30* | -7%
O=C(Cc1ccccc1)Nc1sc2c(c1C(=O)Nc1cccc(Cl)c1)CCCCC2 | i | 11% | -12% | -29* | 3%
O=C(Nc1ncc([N+](=O)[O-])s1)c1ccccc1O | x | x | u | -31* | u
CN1CCN(Cc2ccc(-c3cnc4[nH]cc(-c5ccc6[nH]ccc6c5)c4c3)cc2)CC1 | x | x | -30% | -47* | 9.2µM*
Cc1noc2c(-c3ccc(CO)cc3)cc(-c3cccs3)nc12 | u | -13%[87.6 µM] | 16%[87.6 µM] | 45 | x
CC(=O)N1Cc2ccccc2CC2(CCCN(CC3CCCC3)C2)C1 (configuration not stated) | i | u | -15% | 0 | x
